Most compounds without a hit are left out; they make up all but 6.3% or so of the library.
ATXN2 expr inh: ATXN2 expression inhibition; HEK-293 ATXN2-luciferase reporter, luminescence, 24 h; Potency, µM (top dose mostly 57 µM), without a hit: at the top dose activity change, negative = inhibition, usual class: inhibitors; actives 0.72% (n = 360,000); AID 1745845; note: % is set by controls: 0 for no effect and ±100 for the full control effect; nearly all actives have a fitted effect of over 55% in size
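qHTS (up to 57 uM final) was run with 24 h compound exposure of reporter cells at 37 °C. Each well was multiplexed: SteadyGlo luminescence measured ATXN2-luciferase expression after a fluorogenic Gly-Phe-AFC viability readout (25 uM final).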
RORgamma inh: blocks mouse ROR gamma transcriptional activity | AID 2551 | Potency, µM (top dose mostly 53.6 µM), for inactives: top-dose activity change, negative = inhibition, most hits filed as inhibitors | actives 5.4% (n = 310,000) | P51450 | Drosophila S2 Gal4-RORgamma UAS-luciferase reporter, 20 h; note: % is set by controls: 0 for no effect and ±100 for the full control effect; nearly all actives have a fitted effect of over 60% in size
Target sequence (P51450 whole entry, looked up, the tested form may be a part): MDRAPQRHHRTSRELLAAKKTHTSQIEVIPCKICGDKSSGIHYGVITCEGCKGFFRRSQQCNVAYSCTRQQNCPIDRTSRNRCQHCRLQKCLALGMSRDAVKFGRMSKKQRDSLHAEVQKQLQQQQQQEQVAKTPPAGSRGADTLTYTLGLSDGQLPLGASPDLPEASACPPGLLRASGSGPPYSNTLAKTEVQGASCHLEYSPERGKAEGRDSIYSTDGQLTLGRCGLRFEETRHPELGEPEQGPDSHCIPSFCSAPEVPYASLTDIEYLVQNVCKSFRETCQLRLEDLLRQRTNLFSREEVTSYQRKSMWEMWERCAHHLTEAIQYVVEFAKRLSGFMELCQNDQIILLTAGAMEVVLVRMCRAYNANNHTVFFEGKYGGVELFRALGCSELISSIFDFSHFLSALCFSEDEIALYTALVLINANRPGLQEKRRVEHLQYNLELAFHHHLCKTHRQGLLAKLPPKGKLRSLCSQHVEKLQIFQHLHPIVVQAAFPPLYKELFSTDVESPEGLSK
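Read-out: Photinus luciferase luminescence; inhibitors lower reporter signal. Insect Schneider cells with Gal4-ROR gamma fusion under metallothionein promoter, UAS reporter; 700 uM final copper sulfate induction, 20 hr, ambient temperature.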
TGFb inhibitor: TGF-b pathway inhibition | HepG2 CAGA-GFP TGF-b/SMAD3 reporter, GFP fluorescence, 18 h; TGF-beta stimulated, 500 pg/mL final | actives 1.2% (n = 410,000) | Potency, µM (highest dose often 46.1 µM), inactives show at the top dose activity, negative = inhibition, hits mostly inhibitors; note: % is set by controls: 0 for no effect and ±100 for the full control effect; nearly all actives have a fitted effect of over 65% in size
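GFP signal (ex488/em500-530) from TGF-beta-stimulated HEPG2 CAGA-GFP cells, 500 pg/mL final, 18 h at 37 degrees C in DMEM plus 1% FBS, normalized to unstimulated and DMSO-stimulated controls.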
HepG2 tox: counter-screen for TGF-b inhibitors: cytotoxicity in HepG2 cells. AID 588856. actives 0.76% (n = 410,000). Potency, µM (doses to about 46.1 µM), inactives show at the top dose activity change, negative = cytotoxicity, actives largely listed as cytotoxic. HepG2 CAGA-GFP viability, ATP luminescence, 18 h
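CellTiter-Glo luminescence gave cytotoxicity after 18 hours at 37 degrees C. The cells were HepG2 CAGA-GFP in 1% FBS DMEM, stimulated with 500 pg/mL TGF-beta after compound addition. %Activity was normalised to no-cell wells (complete cell-killing) and DMSO (no toxicity), and curves were fitted and classified.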
S2 tox: viability counter-screen for ATXN expression inhibitors | Potency, µM (highest dose often 56.7 µM), hits mostly cytotoxic | S2 cells (HEK-293 line with an ATXN2-luciferase reporter) viability, CellTiter-Fluor protease fluorescence, 24 h | actives 0.49% (n = 400,000); note: nearly all actives have a fitted effect of over 40% in size
VP16 counter: counter-screen for ROR gamma inhibitors: Gal4-VP16 reporter; Potency, µM (doses to about 53.6 µM), for inactives: at the highest dose activity, negative = inhibition, most hits filed as inhibitors; Drosophila S2 Gal4-VP16 UAS-luciferase, luminescence, 20 h; AID 2546; actives 3.5% (n = 310,000);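 note: Gal4-VP16 expression switched on by copper sulfate through the metallothionein promoter; % is set by controls: 0 for no effect and ±100 for the full control effect; nearly all actives have a fitted effect of over 50% in size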
An asterisk follows results filed as active; i = inactive; ? = inconclusive; . = no result given; [ ] = another dose, or the depositor's remark. Calls come from the whole dose curve; as a rule, active = well fitted curve in the direction sought with a large enough effect; inconclusive = small, poorly fitted or top-dose-only effect, or another doubt; inactive = no such curve, though single readings can be large; an effect the other way counts as inactive or inconclusive. Potency is the fitted concentration of half-maximal effect.

SMILES	ATXN2 expr inh	RORgamma inh	TGFb inhibitor	HepG2 tox	S2 tox	VP16 counter
CCCCNc1c2c(nc3c(-c4ccccc4)c(C)nn13)CCC2	2%	-4%	-3%	-62%	i	1%
CCOc1ccc(C(=O)NC(=S)Nc2ncccc2C)cc1[N+](=O)[O-]	9%	-1%	-20%	-7%	i	0%
CC1(Cc2ccc3c(c2)OCO3)C(=O)Nc2ccc(-c3cccc(C(F)(F)F)c3)cc21 (centres undefined)	?	.	?	18µM*	?	.
C=CCNc1nc(NCc2cccc(OC)c2)c2sc(-c3ccccc3)cc2n1	?	.	?	11µM*	?	.
CC1(C)CC2(C)OC(=N)C1(C#N)C2(C#N)C#N (centres undefined)	?	7.9µM*	16µM*	16%	?	?
Cc1cccc(/C=C2/S/C(=N/N=C3\CC4CCC3(C)C4(C)C)NC2=O)c1 (centres undefined)	-9%	8.9µM*	?	-94%	i	?
CCN1/C(=C\C(=S)Nc2ccccc2)Sc2ccccc21	-31%	4µM*	11µM*	-33%	?	?
CC(C)C1C(=O)N(S(C)(=O)=O)[C@H]2CCN(C(=O)/C=C/CN3CCCCC3)[C@@H]12 (some centres undefined)	.	20%	.	.	.	4%
O=C(CC1C(=O)N(c2ccccc2)C(=O)N1CCC1=CCCCC1)Nc1ccc(F)cc1 (centres undefined)	-22%	.	11µM*	-39%	?	.
O=C(Nc1nnc(CCc2ccccc2)s1)c1cccc(F)c1	.	18µM*	-9%	-4%	i	-17%
O=C(NCCc1cn2cccnc2n1)C1CCC(=O)N(Cc2ccccc2F)C1 (centres undefined)	.	.	-3%	7%	i	.
CC(=O)c1cccc(OCC(O)CNCCc2ccc(Cl)cc2)c1 (centres undefined)	-11%	-10%	0%	-10%	i	3%
Cc1cnc(C)c(-c2cc(F)cc3c2OC(CNC(=O)c2cc(Cl)ccc2F)C3)n1 (centres undefined)	.	.	.	.	i	.
CCOC(=O)c1c(-c2ccccc2)oc2ccc(OCC(O)CNCCN(C)C)cc12 (centres undefined)	-36%	?	?	14µM*	.	?
Cc1cc(-c2cc(C(=O)NCc3ccccc3)on2)nc(S(C)(=O)=O)n1	?	5µM*	?	-14%	?	?
CC(=NNC(=S)N1CC2CCC(CC2)C1)c1ccncn1	0.32µM*	.	?	-40%	?	.
Fc1ccc(-c2n[nH]c(=S)n2CC2CCCO2)cc1 (centres undefined)	-18%	11µM*	0%	14%	i	?
CCNC(=S)N/N=C/c1ccc(C(=O)O)cc1	-13%	33%	-3%	-19%	i	-12%
COc1cc(Cn2c3ccc(NC(=O)NCCc4ccccc4)cc3c(=O)n2C)ccc1F	-11%	.	-26%	-21%	?	.
C=COCCNC(=S)Nc1ccccc1	22%	-1%	-20%	-25%	i	-6%
COc1ccc(-n2nc(C(=O)Nc3cc(C)ccn3)c3c4ccccc4n(C)c3c2=O)cc1Cl	13%	.	2%	-3%	i	.
O=C(CCC(=O)OCC(=O)c1ccc(-c2ccccc2)cc1)Nc1cccc(Cl)c1	15%	7.1µM*	22%	-19%	i	13µM*
S=c1[nH]nc(Cc2sc(-c3ccccc3)nc2-c2ccccc2)o1	9%	11µM*	?	4%	i	?
NNc1ccc(Cl)c(C(=O)O)c1	73%	-12%	13%	16%	i	17%
CCOC(=O)c1cnc(-n2nc(C)cc2C)nc1Nc1ccc(O)cc1	.	-41%	-13%	1%	.	-4%
SMILES	ATXN2 expr inh	RORgamma inh	TGFb inhibitor	HepG2 tox	S2 tox	VP16 counter
COc1cccc(C(=O)Cn2c(=N)n(C)c3ccccc32)c1	-21%	10µM*	-1%	-18%	i	?
O=C(NCc1ccccn1)/C(=N/O)c1ccccc1	20%	10µM*	?	-3%	i	-24%
CC(NC(=O)c1cccnc1)c1nnc2n1CCN(Cc1ccc(-c3ccccc3Cl)o1)CC2 (centres undefined)	.	.	.	.	i	.
Cc1cc(C)cc(OCC(=O)N2N=C(C(F)(F)F)CC2(O)C(C)(C)C)c1 (centres undefined)	?	?	?	18µM*	i	?
Cc1cccc2[nH]c3c(N4CCC5(CC4)OCCO5)ncnc3c12	-25%	11µM*	-3%	-24%	?	5µM*
COc1ccc(C(=O)NC(c2ccc(OC)c(OC)c2)c2cc(Cl)c3cccnc3c2O)cc1 (centres undefined)	.	.	-1%	-2%	.	.
C=CCn1c(C(CC)CC)nc2ccccc21	2%	6.3µM*	27%	-4%	i	-14%
Cc1ccnc(NC(=O)c2cc3ccccc3oc2=O)c1	55%	-36%	-1%	-2%	i	-27%
Cc1ccc(C)n1-c1nnc(N2CCCC(C(=O)NCc3cccc(Cl)c3)C2)s1 (centres undefined)	.	.	.	-39%	.	.
COc1cc(N=Nc2ccc3ccccc3c2)ccc1O	3%	13%[1.91 µM]	-26%	-60%	?	-29%
COC(=O)c1ccc(Oc2nc3c(c(=O)n(C)c(=O)n3C)n2Cc2ccc(Cl)c(Cl)c2)cc1	-2%	.	-28%	-18%	i	.
CO[C@H]1COC(=O)C/C=C\[C@@H](C)[C@H](OC)COC(=O)CCC[C@@H]1C	.	14%[10 µM]	.	.	.	-15%[10 µM]
CSCC[C@H](C=O)NC(=O)[C@H](CC(C)C)NC(=O)[C@H](CC(C)C)NC(C)=O	.	11µM*	.	.	.	-2%
N#Cc1ccc(C23CC4(C2)[C@H](CN(P(=O)(c2ccccc2)c2ccccc2)[C@@H]4c2ccccc2)C3c2ccc(Cl)nc2)cc1 (some centres undefined)	-37%	36%	13µM*	-29%	?	-6%
CCn1c2c(c(=N)c3c1CCC3)CCC2	-23%[11.3 µM]	65%	-5%	12%	i	-29%
O=Cc1ccc2ccc3cccnc3c2n1	0%	-42%	?	-20%	i	0%
Cc1cc(C)c2nccc(C)c2c1	.	.	-13%	-3%	.	.
COc1cc(NC(=O)Nc2nc(C(N)C(C)C)cs2)cc(OC)c1OC (centres undefined)	-17%	.	-9%	-11%	?	.
O=C(NCCc1cccnc1)c1cnn(-c2ncc3c(n2)-c2ccccc2CC3)c1C1CC1	.	.	.	.	i	.

Source: PubChem
